According to PubChem BioAssay:
Calls of active or inactive are those of the source. Unless noted, no stated cut-off is given here; in the data, active means inhibition above about 80%; inactive means the rest.

How the values were obtained:
[1] = growth inhibition, single agent or in combination, cell-based, chromothripsis tumors, cisplatin or BGB combos (AID 1671449); conditions: LFS_MB_P medulloblastoma cells;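 further: cells exposed for 96 hours; 0% = vehicle DMSO and 100% = killing by high DMSO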
[2] = growth inhibition, single agent and combos, cell-based, chromothripsis tumors, cisplatin or BGB combos (AID 1671450); conditions: HDN33 neuroblastoma cells, stronger effect = higher value;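 further: cells exposed to compound for four days; 0% = vehicle DMSO and 100% = cell killing by high DMSO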
[3] = growth inhibition, single agents and combos, ICB984, cell-based, cisplatin or BGB combos, synergistic combos for chromothripsis tumors (AID 1671451; call rule not given here;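 further: cells exposed for 96 hours before readout; 0% = vehicle DMSO and 100% = killing by high DMSO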); conditions: ICB984 medulloblastoma cells, drug combinations, stronger effect = higher value
[4] = growth inhibition, single agents and combos, LFS_MB_1R, cell-based, cisplatin or BGB combos, synergistic combos for chromothripsis tumors (AID 1671452); conditions: LFS_MB_1R medulloblastoma cells, stronger effect = higher value;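 further: cells exposed for 96 hours before readout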
[5] = growth inhibition, single agents and combos, HTB85, cell-based, BGB or cisplatin IC20 combos, synergistic combos for chromothripsis tumors (AID 1671453); conditions: HTB85 osteosarcoma cells, drug combinations, stronger effect = higher value;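 further: cells exposed for 96 hours before readout; 0% = vehicle DMSO and 100% = high DMSO killing control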
[6] = growth inhibition, single agents and combos, CRL2098, cell-based, BGB or cisplatin IC20 combos, synergistic combos for chromothripsis tumors (AID 1671454); conditions: CRL2098 osteosarcoma cells, drug combinations, stronger effect = higher value;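 further: cells exposed for 96 h before readout; 0% = vehicle DMSO and 100% = killing by high DMSO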
[7] = growth inhibition, single agents and combos, HD-MB03, cell-based, BGB or cisplatin IC20 combos, synergistic combos for chromothripsis tumors (AID 1671455; in the data active means inhibition above about 83%;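 further: 0% = vehicle DMSO and 100% = high DMSO as cytotoxic control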); conditions: HD-MB03 medulloblastoma cells, stronger effect = higher value
[8] = growth inhibition, single agents and combos, UWB1.289, cell-based, BGB or cisplatin combos, synergistic combos for chromothripsis tumors (AID 1671456); conditions: UWB1.289 ovarian carcinoma cells, stronger effect = higher value;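 further: cells exposed to compound for four days; 0% = vehicle DMSO and 100% = killing by high DMSO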
[9] = growth inhibition, single agents and combos, LFS_MB_2R, cell-based, cisplatin combos, synergistic combos for chromothripsis tumors (AID 1671457); conditions: LFS_MB_2R medulloblastoma cells, stronger effect = higher value;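 further: cells exposed to compound for four days before readout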
[10] = growth inhibition, MDA-MB-436, cell-based, BGB or cisplatin combos, synergistic combos for chromothripsis tumors (AID 1671458; call rule not given here;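 further: cells exposed for 96 hours; 0% = vehicle DMSO and 100% = killing by high DMSO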); conditions: MDA-MB-436 breast carcinoma growth inhibition, drug combinations, stronger effect = higher value
[11] = UWB1.289_BRCA1 ovarian cancer growth, cell-based, BGB or cisplatin combinations (AID 1671459); conditions: UWB1.289 BRCA1 ovarian carcinoma, drug combinations, stronger effect = higher value
[12] = drug combination toxicity in non-malignant astrocytes – cell-based, BGB or cisplatin IC20 combos, cytotoxicity control for chromothriptic childhood tumor combination screen (AID 1671460); conditions: Human astrocytes, viability inhibition, drug combinations, at 0.5 µM, stronger effect = higher value;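 further: cells exposed to compounds for 96 hours before viability readout; 0% = vehicle and 100% = killing control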
[13] = BT084 cell growth, single and combined drugs, ICGC_MB145, cisplatin and BGB IC40 combos (AID 1671461); conditions: BT084 medulloblastoma cells, drug combinations, stronger effect = higher value;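 further: cells exposed to drugs for 96 hours; 0% = vehicle DMSO and 100% = high DMSO full killing control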
[14] = RCMB18 cell growth, single agent and combined, cisplatin and BGB IC40 combos (AID 1671462); conditions: RCMB18 medulloblastoma cells, stronger effect = higher value;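 further: cells exposed to compound for four days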
[15] = CRL1545 cell growth, single agent and combined, cisplatin and BGB IC20 combos (AID 1671464); conditions: CRL1545 osteosarcoma cells, stronger effect = higher value;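 further: cells exposed to compound for 96 hours before readout; 0% = vehicle DMSO and 100% = high DMSO killing control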
[16] = measured here: combination with BGB IC40, at 0.05 µM
[17] = measured here: with BGB IC20 combination, at 0.5 µM
[18] = measured here: with cisplatin IC20 combination, at 0.5 µM
[19] = measured here: combination with cisplatin, at 0.5 µM
[20] = measured here: combination with cisplatin, at 5 µM

Nc1ccccc1NC(=O)c1cnccn1
inhibition ([1]; at 0.5 µM, stronger effect = higher value): -12.4% (inactive)
inhibition ([1]; measured here: combination with BGB IC20, at 0.005 µM): -41.6%
inhibition ([1]; measured here: combination with BGB IC40, at 0.005 µM): 85.5%
inhibition [1, 16]: -7.35%
inhibition ([1]; measured here: combination with cisplatin, at 0.5 µM, stronger effect = higher value): -18.9%
inhibition ([1]; measured here: combination with cisplatin, at 5 µM, stronger effect = higher value): -28.5%
inhibition ([2]; BGB combo, at 5 µM): -12.4%
inhibition ([2]; at 0.5 µM): -14.6% (inactive)
inhibition ([2]; cisplatin combo, at 5 µM): 6.5%
inhibition [2, 17]: -34.1%
inhibition [2, 18]: 5.82%
inhibition ([2]; single agent, at 5 µM): 1.32%
inhibition ([3]; BGB IC20 combo, at 0.005 µM): -16.9%
inhibition ([3]; BGB IC40 combo, at 0.005 µM): -7.68%
inhibition ([3]; BGB IC40 combo, at 0.05 µM): -8.97%
inhibition ([3]; at 0.5 µM): -30.1% (inactive)
inhibition ([3]; cisplatin combo, at 0.05 µM): -14.5%
inhibition ([3]; cisplatin combo, at 0.5 µM): -45.8%
inhibition ([3]; cisplatin combo, at 5 µM): -16.9%
inhibition ([3]; measured here: 5 uM single agent, at 5 µM): -10%
inhibition ([4]; at 0.5 µM): -27.6% (inactive)
inhibition [4, 16]: -29.7%
inhibition [4, 19]: -55.5%
inhibition [4, 20]: -22%
inhibition ([5]; at 0.5 µM): -12.2% (inactive)
inhibition ([5]; measured here: with BGB IC20, at 0.5 µM): -6.35%
inhibition ([5]; measured here: with BGB IC20, at 5 µM): 4.3%
inhibition ([5]; measured here: with cisplatin IC20, at 0.5 µM): -15.5%
inhibition ([5]; measured here: with cisplatin IC20, at 5 µM): 27.4%
inhibition ([5]; single agent, at 5 µM): -13.3%
inhibition ([6]; at 0.5 µM): -55.8% (inactive)
inhibition ([6]; measured here: combination with BGB at IC20, at 0.5 µM): -72.3%
inhibition ([6]; measured here: combination with cisplatin at IC20, at 0.5 µM): -47%
inhibition ([7]; at 0.5 µM): -6.67% (inactive)
inhibition ([7]; measured here: combo with BGB at IC20, at 0.5 µM): -7.96%
inhibition ([7]; measured here: combo with cisplatin at IC20, at 0.5 µM): -6.22%
inhibition ([8]; at 0.5 µM): 12.9% (inactive)
inhibition ([8]; measured here: inhibition with BGB combination, at 0.05 µM): -30.1%
inhibition ([8]; measured here: inhibition with cisplatin combination, at 0.05 µM): -23.2%
inhibition ([9]; at 0.5 µM): -19.8% (inactive)
inhibition [9, 19]: -6.3%
inhibition [9, 20]: 1.58%
inhibition ([10]; at 0.5 µM): -6.35% (inactive)
inhibition ([10]; measured here: BGB combination, at 0.5 µM): -5.5%
inhibition ([10]; measured here: BGB combination, at 5 µM): -1.92%
inhibition ([10]; measured here: cisplatin combination, at 0.5 µM): -13.4%
inhibition ([10]; measured here: cisplatin combination, at 5 µM): -2.01%
inhibition ([11]; BGB combination, concentration series, at 5 µM): 22.6%
inhibition ([11]; at 0.5 µM): -5.39% (inactive)
inhibition ([11]; cisplatin combination, concentration series, at 5 µM): 17%
inhibition [12]: 3.77% (inactive)
inhibition ([12]; measured here: combo with BGB IC20): 3.42%
inhibition ([12]; measured here: combo with cisplatin IC20): 8.86%
inhibition ([13]; at 0.5 µM): -7.12% (inactive)
inhibition ([13]; cisplatin combination, at 0.5 µM): -9.24%
inhibition ([13]; cisplatin combination, at 5 µM): -35.5%
inhibition ([13]; measured here: BGB IC40 combination 0.05 uM, at 0.05 µM): -29.6%
inhibition ([13]; single agent, at 5 µM): 14.3%
inhibition ([14]; at 0.5 µM): -13.8% (inactive)
inhibition ([14]; cisplatin combo, at 5 µM): 35.4%
inhibition ([14]; measured here: BGB IC40 combination, at 0.05 µM): -24.6%
inhibition [14, 19]: -43.9%
inhibition ([14]; single agent, at 5 µM): 21.9%
inhibition ([15]; at 0.5 µM): 19.6% (inactive)
inhibition [15, 17]: -5.57%
inhibition [15, 18]: 31.1%
inhibition ([15]; single agent, at 0.05 µM): -21.9%
inhibition ([15]; single agent, at 5 µM): 32.9%
